Assay results reported in ChEMBL document CHEMBL4513216, “Probing the Open Global Health Chemical Diversity Library for Multistage-Active Starting Points for Next-Generation Antimalarials” (ACS Infect Dis, 2020).
The whole screen tested about 69,000 compounds, of which about 8,600 (12%) showed an effect of 50% or more. The sample as a whole holds a higher share of strong results than the screen did.

Tested on: Plasmodium berghei
Experiment: Screen against P. berghei liver stage (PbLuc), transformed with Luciferase, at 10uM
Type: functional, HepG2
Conditions: tested at 10 uM

SMILES	INHIBITION [%]
Cn1cc(-c2cc(C(F)F)n3nc(CCC(=O)O)nc3n2)cn1	-24.1
Cn1cc(-c2ncnc3c2CCN(C(=O)c2cscn2)CC3)cn1	14.6
Cc1ccc(OCC(=O)Nc2ccc(S(C)(=O)=O)cc2)cc1C	59.4
CCCN(Cc1nccn1C)C(=O)c1cc(C)nc(C)n1	42.1
CC(=O)N1CCO[C@H]2[C@H](OCCCn3cccn3)CC[C@@H]21	19.4
CCN(CC)C(=O)c1ccc(Cl)c(NC(=O)c2csnn2)c1	28.5
CCN(CC)c1nc(C)cc(C(=O)Nc2cccc(C(N)=O)c2)n1	25.3
O=C(NCCc1csc(-c2ncccn2)n1)c1cnn2c1CCCC2	-52.5
CC1CCCCN1C(=O)CN1CCN(c2ccc3nncn3n2)CC1 (stereo not given)	24
CS(=O)(=O)N1CCC(Oc2ccc(C(=O)N3CCSCC3)cc2Cl)CC1	63.3
Cc1nn(C)c(C)c1C1COCCN1C(=O)CSC(C)(C)C (stereo not given)	37.6
NC1CCCN(C(=O)c2csc(-c3ccc(C(F)(F)F)cc3)n2)CC1 (stereo not given)	32.4
Cc1nc2c(c(=O)n1C)CCN(Cc1cc3ccccc3[nH]1)CC2	60.4
CN(C)CCNC(=O)c1sccc1N(C)S(=O)(=O)c1ccc(Cl)cc1	54
O=C(NCCCN1CCOCC1)c1cccc(OCc2ccccc2)c1	30
CCNc1cc2c(nn1)CCN(C(=O)c1nccnc1N)C2	23.5
Cc1ccc(-c2noc(C(C)(C)NS(C)(=O)=O)n2)cc1F	15.4
N#Cc1cccc(C(=O)N2CCCC(C(=O)CCc3ccccc3)C2)c1 (stereo not given)	-8.66
CC(C)c1nnc2n1CCN(Cc1nc3c(F)cccc3[nH]1)C2	-65
CN1CCC(NC(=O)NCCNc2ccccn2)CC1	16.1
CS(=O)(=O)N1C[C@H]2CCCN(Cc3nccs3)[C@H]2C1	33.4
O=C(NCCCOCc1ccco1)c1cccnc1N1CCOCC1	18.2
Cc1ccc2c(c1)c(CNC(=O)C1CC(=O)N(CCN(C)C)C1)nn2C (stereo not given)	82.4

SMILES	INHIBITION [%]
c1ccc(-c2nnc(CNC3CCCN(c4cccnn4)C3)o2)cc1 (stereo not given)	-43.25
CCc1ccc(CN(CCCn2ccnc2)Cc2ccc(C)s2)o1	52.3
CN(C)S(=O)(=O)N(Cc1cscn1)c1ccccc1	62.4
c1cc(C2CCN(C3CCCCC3)C2)n[nH]1 (stereo not given)	18.535
O=C([C@@H]1COC[C@H]2CN(C3CCOCC3)C[C@H]21)N1CCOCC1	-5.69
Cc1ccc(OCCCSC2=NCCN2)cc1	39.1
CC(C)n1ccnc1CN1CCCN(C(=O)CN(C)C2CC2)CC1	40
CN(C1CCCCC1)S(=O)(=O)N1CCN(Cc2ccco2)CC1	40
Cc1ccc(CN2CCc3ncnc(C4CC4)c3CC2)s1	34.8
O=C(NC[C@@H]1C[C@@H]2CN(C(=O)CO)C[C@H]2O1)c1ccsc1	52.1
CCc1cc(NCc2cc(CC(C)C)on2)n2nccc2n1	26.8
CSc1ccc(C(=O)N2C[C@@H]3CC[C@H]2CN(Cc2cccnc2)C3)cc1	-5.19
CC(=O)N1CCCC(c2nc(N(C)C)ncc2-c2cccc(F)c2)C1 (stereo not given)	74.9
CC(C)c1nnc2sc(CC3CN(Cc4ccccc4)CCO3)nn12 (stereo not given)	42.8
Cc1cc(C(=O)NCC(C)C)nn1C	37.9
O=C(Cc1ccc2c(c1)CCO2)N1CCCCC1Cn1cccn1 (stereo not given)	-35.5
CC(C)(CNC(=O)c1ccco1)CNC(=O)c1ccco1	-18.9
CCCn1ccnc1CN1CCN(C2CCOCC2)CC(C(N)=O)C1 (stereo not given)	20.8
COCC1N(C(=O)c2ccc3c(c2)OCCCO3)C2CCC1(O)CC2 (stereo not given)	-35.3
CC(C)Oc1ccccc1CNC(=O)N1CCC(n2cncn2)CC1	51.3
COc1cccc(OCC(=O)NS(=O)(=O)c2cccnc2)c1	-19.05
O=C(N1CCCC1)N1CCCC(c2nccn2Cc2ccncc2)C1 (stereo not given)	-14.6
c1csc(-c2noc(C3CCCNC3)n2)c1 (stereo not given)	41.5

SMILES	INHIBITION [%]
Cn1ncc2c(=O)[nH]c(CN3CCCC3CCc3ccccc3)nc21 (stereo not given)	19.6
O=C(NCC1CCOCC1)[C@@H]1CC[C@@H]2[C@@H](CCN2Cc2ccncc2)O1	-54.7
CC(C)OCCOCc1cccc(NC(=O)NCc2ccncc2)c1	-18.2
CN(C)Cc1csc(-c2nccn2CCc2cccnc2)c1	59.1
CC(=O)Nc1nc(C(=O)NCc2ccc(N3CCCC3)nc2)cs1	13.3
Cn1ccc(C(=O)N2CCC[C@]3(C[C@@H](OCc4ccccn4)CO3)C2)n1	40.9
Cc1ncsc1C(=O)N1CC[C@@H]2[C@@H](CC1)OCCN2c1cccnc1	65.1
CCN(CC)C(=O)C1CCN(C(=O)Nc2cccnc2OC)CC1	22.6
CC(=O)N1Cc2nc(C(=O)NCCc3cccnc3)oc2C1	70.7
COCCOCC(=O)N1CCC(c2ccccc2F)C1 (stereo not given)	-112
c1cnc(-c2noc(C3CN(Cc4ccsc4)C3)n2)cn1	28.3
Cc1cccc(CCC(=O)N2CCOCC2c2c(C)n[nH]c2C)c1 (stereo not given)	-2.53
CCOC1COC2(CCN(Cc3ccc(C)cc3)CC2)C1 (stereo not given)	17.4
CNC(=O)N1CCC2(CC1)CC[C@@]1(C(=O)NC)CN(S(C)(=O)=O)C[C@@H]21	12.5
Cc1ccccc1N1CC2(CCN(Cc3nccn3C)C2)CC1=O (stereo not given)	25.2
CC(=O)c1ccc(NC(=O)C(C)Cn2cc(Br)cn2)cc1 (stereo not given)	-37.6
COc1cccc(SCC(=O)N2CCCC(N3CCCC3=O)C2)c1 (stereo not given)	15.5
Cc1cc2c(cc1Cl)C=CC1(CCN(CC(=O)N3CCOCC3)CC1)O2	15.1
CCn1nccc1CNc1[nH]cnc2nc(C)nc1-2	26.4
CC(CN1CCCC1=O)NC(=O)c1cc(=O)[nH]c2ccc(Cl)cc12 (stereo not given)	35.4
CCOC(=O)c1cnn(C2CCN(C(=O)CC3CCCC3)CC2)c1N	26.1
Cc1nc(N(C)C)nc2c1COCC21CCN(C(=O)NCC(C)C)C1 (stereo not given)	-43.8
CS(=O)(=O)N[C@@H]1CCN(Cc2ccncc2)[C@H]1Cc1cccnc1	4.27

SMILES	INHIBITION [%]
CN(C)C(=O)C1CCN(C2CCN(CC3CC3)CC2)CC1	37.5
OC(CN(Cc1ccccc1)Cc1cccnc1)c1cccs1 (stereo not given)	57.2
c1cnnc(N2CCCC(NCc3nc(-c4ccco4)no3)C2)c1 (stereo not given)	55.5
Cc1cccc(CN2CCc3ncnc(C4CC4)c3CC2)n1	-27.4
CCn1cc(CNC(=O)CCn2ncc3c(Cl)cccc32)cn1	54.9
CCCn1cc(CN2CCC(c3[nH]ncc3S(C)(=O)=O)C2)cn1 (stereo not given)	45.6
Cc1ccc(CN(Cc2ccccn2)C2CC(C)(C)NC(C)(C)C2)s1	37
CCN1CCCC(O)(CN(C)Cc2c(C)nn(C)c2C)C1 (stereo not given)	42.4
COc1cc(Br)c(CNC2CCCNC2=O)cc1OC (stereo not given)	36.5
Cc1ccc(N2CCC3(CCN(C(=O)c4ccoc4)CC3)CC2)nn1	-0.27
c1cc(CN(CCCn2ccnc2)Cc2ccoc2)ccn1	24.7
CCOC1CCCN(C(=O)CCOc2ccc(C)cc2OC)C1 (stereo not given)	8.59
Cc1csc(CCNC(=O)N2CCC(C(N)=O)CC2)n1	36.9
CN1CCN(C(=O)c2csnn2)c2ccccc21	23.2
Cc1ccc2nc(NCCN3CCOCC3)n(C)c(=O)c2c1	-22.4
CN(C)Cc1ccnc(C2CCCN2Cc2cc[nH]n2)n1 (stereo not given)	29.6
Cc1c(NC(=O)C(C)N(C)C)c(=O)n(-c2ccccc2)n1C (stereo not given)	-45.8
CN(Cc1cccnc1)[C@@H]1CN(Cc2nccn2C)[C@@H]2CCCO[C@H]12	-27
COc1ccc(-n2ccc(C(=O)NCCN3CCCCC3C)n2)cc1 (stereo not given)	44.8
COc1ccc(CNCCc2cc(F)cc3c2OCOC3)c(OC)c1	30
C=C(C)COc1ccccc1C(=O)N1CCC(C(=O)NCC)C1 (stereo not given)	48.5
CCNC(=O)[C@@H]1C[C@H](N)CN1C(=O)CCc1ccccc1Cl	-6.83
Cc1cccc(-c2ccc3nc(C4CCN(CC5CC5)CC4)nn3c2)c1	46.8

SMILES	INHIBITION [%]
CC(c1ccncn1)N(C)S(=O)(=O)NCc1ccccc1 (stereo not given)	4.65
CN(C)S(=O)(=O)N1CC[C@]2(O)CCN(CCc3cccc(F)c3)C[C@@H]2C1	3.96
CC(C)O[C@H]1CN(Cc2cnc3c(-c4ccccc4)cnn3c2)C[C@@H]1O	8.74
c1csc(CN2CCCn3cnc(COCC4CC4)c3C2)n1	37.8
CCSc1ncc(CN2CCC(O)(CN3CCOCC3)C(C)(C)C2)cn1 (stereo not given)	81
O=C(N1CCCC1)N1Cc2nccn2CC(CN2CCCC2)C1 (stereo not given)	42.6
O=C(CCc1ccccc1F)N1CCCC(OCc2cccnc2)C1 (stereo not given)	48.8
COCCN(C)C[C@H]1C[C@@H](CO)CN(C(=O)c2ccn(C)c(=O)c2)C1	35.5
c1cc(-c2cn3nccc3nc2C2CCCCC2)nc(N2CCCC2)n1	82.7
Cc1nc(CN2CCCN(CCOc3ccc(C#N)cc3)CC2)no1	56.6
Cc1oc(C(=O)O)cc1S(=O)(=O)Nc1ccccc1F	34.7
O=C([C@H]1C[C@H]2OCC[C@H]2N(Cc2cccnc2)C1)N1CCCO1	38.1
CC(C)(C)n1ncc2c1CCCC2NCc1ccc2c(c1)CCO2 (stereo not given)	61
CCc1cnc2c(c1Nc1cccc(OC)c1)c(=O)n(C)c(=O)n2C	-31
CCN(CCO)C[C@@H]1CN(C(=O)c2sc3ccccc3c2C)C[C@@H]1CO	47.6
Cc1cc(C)c(C(=O)N2CCOC(CCN(C)C)C2)o1 (stereo not given)	-5.12
Cc1cc(NC(C)Cc2cccs2)n2nccc2n1 (stereo not given)	42.1
Cc1ccc(OCCN(C)Cc2ccc(S(=O)(=O)N(C)C)o2)cc1	47.7
CC(C)c1ocnc1C(=O)NC(c1nnc2n1CCNCC2)C(C)C (stereo not given)	65.5
Cn1ccnc1NC[C@@H]1CCC[C@@H]2CN(CC3CC3)C[C@@H]21	76.3
CN(C)Cc1ccnc(C2CCCN2Cc2ccncc2)n1 (stereo not given)	40.4
CCC(=O)N1CCC(n2cc(C(C)(C)O)nn2)CC1	42.1
CCCc1noc(CN2CCCC2c2c(C)nn(C)c2OC)n1 (stereo not given)	42.9
